“And” between values parts separate entries of the source, which are not always exact repeats. Equal entries are not always repeated. Records with an inconclusive call do not appear. For part of these data: Results with a measured potency or affinity are listed apart. The source made the active and inactive calls. Unless noted, no rule for the calls is given here.

Broadly, the inhibition is the change of the read-out against control, counted positive when it falls. The term viability denotes the share of living cells, or the viability signal relative to a control.

The nature of test [1]: polyglutamine-triggered caspase-3 activation inhibitors, cell-based (AID 1583). Conditions: polyglutamine-induced caspase-3 activation, cell assay; stronger effect = higher value;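 tested at 10 µM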.
Test [2] in a line: suppressors of polyQ aggregation in yeast, 75Q-TubU reporter (AID 1593). The settings on record: Yeast 75Q polyglutamine aggregation reporter.
The nature of test [3]: rescue of polyQ-huntingtin neuronal dysfunction in worms, whole organism, C. elegans mechanosensory neurons, N-terminal huntingtin (AID 1599). Conditions: touch response, stronger effect = higher value.
Test [4] in a line: inhibitors of mitochondrial cytochrome c release, biochemical, purified mitochondria (AID 1603).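 Also: mouse liver mitochondria challenged with calcium chloride; signal normalized to the plate average as 100%.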 Conditions: stronger effect = lower value.
The nature of test [5]: inhibitors of polyQ protein aggregation (AID 1604). Conditions: polyglutamine-induced protein aggregation inhibition assay; stronger effect = higher value; tested at 2.5 µM.
A short description of test [6]: enhancers of glutamate uptake in motor neurons, MN-1 cell line (AID 1612).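 Also: tested at 1 µM final; 0% = mean of DMSO vehicle wells on each plate; positive means more glutamate uptake than control and negative means less.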 The settings on record: MN-1 motor neuron cells, stronger effect = higher value.
A short description of test [7]: reducers of polyQ inclusions in PC12 cells, cell-based, NGF-treated PC12, GFPQ80 (AID 1614).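 Also: lower means fewer inclusions and 0 means no inclusions at all.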 Conditions: PC12 NGF-treated GFP-polyQ80 inclusion reduction.
The nature of test [8]: suppressors of polyglutamine aggregation in yeast, 75Q-TubH (AID 1616). The settings on record: S. cerevisiae 75Q-TubH polyglutamine aggregation suppression; stronger effect = higher value.
Test [9] is described as follows: liver-stage malaria parasite growth inhibition, primary screen, cell-based, HepG2, luciferase luminescence, HepG2 viability (AID 624349; in the data active = parasite load remaining mostly below about 12%, no sharp cut-off; inactive = mostly above about 10%;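 also: 100% = mean of DMSO negative control wells on the same plate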). Conditions: P. berghei liver stage in HepG2, luciferase luminescence, concentration not given here; parasite load remaining: stronger effect = lower value; viability: measured here: HepG2 viability without parasites.
In test [10] the target is 6-phosphogluconate dehydrogenase, decarboxylating (Homo sapiens) (UniProt P52209). As to the kind of experiment: 6PGD enzyme inhibitors, primary screen, biochemical, human, recombinant enzyme, NADPH absorbance (AID 1159550;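 active = at least 20% inhibition of 6-phosphogluconate dehydrogenase activity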). Conditions: recombinant 6PGD, NADPH absorbance 341 nm; at 10 µM; stronger effect = higher value.
Test [11] is described as follows: differential killing of epithelial or mesenchymal cells, primary screen, imaging, PC-3E GFP, TEM4-18 mCherry, co-culture (AID 1345086;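 active = compounds killing one labelled cell type while sparing the other, by normalised counts and ratio limits, not self-fluorescent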;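 as to all read-outs here: cells exposed to compound for 72 h before imaging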;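 as to red/green cell ratio (normalised): normalised mesenchymal count divided by normalised epithelial count so high means epithelial killing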). The settings on record: imaging cell counts, at 1 µM; for red/green cell ratio (normalised): actives lie on both sides.
Test [12] relates to Aerobactin synthetase IucA (Klebsiella pneumoniae hvKP1). Kind of test: Biochemical IucA enzyme inhibition primary screen of the Spectrum library (AID 1346200).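 Also: 100% = wells without compound and 0% = wells lacking enzyme.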 Conditions: malachite green pyrophosphate, A620, at 8 µM, stronger effect = lower value.
A short description of test [13]: sensitizers of A549 cells to miR-34 induction, primary screen, imaging, A549 dox-inducible miR-34, nuclei and caspase counts (AID 1347080;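 active = compounds whose cell count with miR-34 switched on is under 0.7 times the count with it off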). The settings on record: A549 miR-34 inducible, Hoechst nuclei count, 48 h.
Test [14] concerns the target Mitogen-activated protein kinase 7 (Homo sapiens) (UniProt Q13164). As to the kind of experiment: ERK5 transactivation activators in reporter cells, primary screen, cell-based, HTS (AID 1508626;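 active = luciferase signal above three times the same-plate solvent-only control wells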;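 also: luciferase driven by Gal4-ERK5 fusion binding five Gal4 sites before minimal TATA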). Conditions: HeLa Gal4-ERK5 transactivation, 18 h, at 5 µM, stronger effect = higher value.
Test [15] concerns the target NAD(+) hydrolase SARM1 (Homo sapiens) (UniProt Q6SZW1). Kind of test: SARM1 TIR NADase inhibitors, cell lysate, NAD-Glo luminescence (AID 1508614;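 active = compound whose remaining NAD level is above about 45 nM, limit read from the data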;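 also: higher remaining NAD means stronger inhibition of SARM1 NADase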). Conditions: SAM-TIR HEK293T lysate NADase, at 1 µM, stronger effect = higher value.
Test [16] has as its target ATP-dependent translocase ABCB1 (Homo sapiens) (UniProt P08183). As to the kind of experiment: MDR1 (ABCB1) efflux transporter inhibition, cell-based (AID 377; in the data active = fluorescence slope change above about 50%). Conditions: MDR1-expressing cells, fluorescent substrate accumulation slope; stronger effect = higher value; concentration not given here.
Test [17] can be described thus: hESC survival regulators, cell-based (AID 493140).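 Also: cells exposed to compounds for four days before counting.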 Conditions: human embryonic stem cell survival screen; stronger effect = higher value.
Where [18] appears, read: measured here: epithelial PC-3E GFP cell survival.
[19] abbreviates: measured here: mesenchymal TEM4-18 mCherry cell survival.
[20] abbreviates: measured here: relative caspase fold change +Dox/-Dox.
Where [21] appears, read: measured here: total cells with miR-34 induction, stronger effect = lower value.
[22] abbreviates: measured here: total cells without miR-34 induction.

Sequence of 6-phosphogluconate dehydrogenase, decarboxylating (Homo sapiens) (P52209 whole entry, looked up): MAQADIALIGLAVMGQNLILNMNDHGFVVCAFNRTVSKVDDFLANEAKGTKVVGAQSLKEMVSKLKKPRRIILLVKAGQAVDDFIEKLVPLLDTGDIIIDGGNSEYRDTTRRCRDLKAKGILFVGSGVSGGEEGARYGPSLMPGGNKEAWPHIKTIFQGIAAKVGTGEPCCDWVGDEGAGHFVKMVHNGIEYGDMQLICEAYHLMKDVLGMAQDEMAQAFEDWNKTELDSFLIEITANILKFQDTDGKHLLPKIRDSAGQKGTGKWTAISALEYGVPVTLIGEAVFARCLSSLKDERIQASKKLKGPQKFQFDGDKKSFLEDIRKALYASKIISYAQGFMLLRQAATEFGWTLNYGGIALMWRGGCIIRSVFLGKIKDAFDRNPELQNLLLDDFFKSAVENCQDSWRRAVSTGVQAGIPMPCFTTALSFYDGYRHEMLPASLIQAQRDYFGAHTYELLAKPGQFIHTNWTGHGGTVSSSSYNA
Sequence of Mitogen-activated protein kinase 7 (Homo sapiens) (Q13164 whole entry, looked up, the tested form may be a part): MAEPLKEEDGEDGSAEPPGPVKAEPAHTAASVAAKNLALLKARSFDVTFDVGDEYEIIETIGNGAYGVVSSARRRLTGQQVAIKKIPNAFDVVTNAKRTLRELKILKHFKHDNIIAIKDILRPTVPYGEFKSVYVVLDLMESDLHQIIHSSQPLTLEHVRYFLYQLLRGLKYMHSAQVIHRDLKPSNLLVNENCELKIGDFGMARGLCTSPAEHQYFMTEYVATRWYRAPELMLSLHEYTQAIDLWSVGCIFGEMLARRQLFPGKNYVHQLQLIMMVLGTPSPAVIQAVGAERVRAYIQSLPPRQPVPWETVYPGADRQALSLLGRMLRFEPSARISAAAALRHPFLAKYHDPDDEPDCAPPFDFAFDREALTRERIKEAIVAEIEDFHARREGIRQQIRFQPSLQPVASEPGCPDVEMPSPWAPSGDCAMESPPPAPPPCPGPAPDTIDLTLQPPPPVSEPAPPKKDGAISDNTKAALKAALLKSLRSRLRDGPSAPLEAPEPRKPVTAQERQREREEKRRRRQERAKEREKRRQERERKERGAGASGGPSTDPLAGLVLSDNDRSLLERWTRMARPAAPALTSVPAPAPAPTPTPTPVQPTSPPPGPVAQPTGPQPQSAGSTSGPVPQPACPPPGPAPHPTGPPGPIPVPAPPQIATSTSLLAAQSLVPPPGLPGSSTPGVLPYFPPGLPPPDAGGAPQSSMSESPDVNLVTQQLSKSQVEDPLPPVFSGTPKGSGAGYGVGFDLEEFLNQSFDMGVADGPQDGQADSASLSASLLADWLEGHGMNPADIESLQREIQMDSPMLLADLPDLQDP
Sequence of NAD(+) hydrolase SARM1 (Homo sapiens) (Q6SZW1 whole entry, looked up): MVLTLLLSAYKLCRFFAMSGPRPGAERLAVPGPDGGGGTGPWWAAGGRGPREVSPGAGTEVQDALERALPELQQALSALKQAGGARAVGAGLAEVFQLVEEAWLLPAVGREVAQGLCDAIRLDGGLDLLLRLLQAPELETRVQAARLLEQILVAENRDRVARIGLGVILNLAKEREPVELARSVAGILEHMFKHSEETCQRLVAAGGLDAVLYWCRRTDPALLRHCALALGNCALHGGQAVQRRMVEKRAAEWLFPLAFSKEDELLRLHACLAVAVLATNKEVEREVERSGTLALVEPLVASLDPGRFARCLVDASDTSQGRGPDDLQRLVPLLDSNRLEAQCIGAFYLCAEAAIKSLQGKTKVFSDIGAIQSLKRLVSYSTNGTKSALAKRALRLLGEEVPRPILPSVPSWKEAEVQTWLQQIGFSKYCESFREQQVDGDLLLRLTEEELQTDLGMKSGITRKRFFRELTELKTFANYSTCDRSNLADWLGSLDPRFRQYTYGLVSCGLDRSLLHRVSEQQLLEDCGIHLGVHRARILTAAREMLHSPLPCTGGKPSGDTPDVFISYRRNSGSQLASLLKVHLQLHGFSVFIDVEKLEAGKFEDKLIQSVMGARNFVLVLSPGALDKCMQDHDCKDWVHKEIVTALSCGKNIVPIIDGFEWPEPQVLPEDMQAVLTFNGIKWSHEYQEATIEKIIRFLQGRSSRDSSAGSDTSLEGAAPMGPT
Sequence of ATP-dependent translocase ABCB1 (Homo sapiens) (P08183 whole entry, looked up): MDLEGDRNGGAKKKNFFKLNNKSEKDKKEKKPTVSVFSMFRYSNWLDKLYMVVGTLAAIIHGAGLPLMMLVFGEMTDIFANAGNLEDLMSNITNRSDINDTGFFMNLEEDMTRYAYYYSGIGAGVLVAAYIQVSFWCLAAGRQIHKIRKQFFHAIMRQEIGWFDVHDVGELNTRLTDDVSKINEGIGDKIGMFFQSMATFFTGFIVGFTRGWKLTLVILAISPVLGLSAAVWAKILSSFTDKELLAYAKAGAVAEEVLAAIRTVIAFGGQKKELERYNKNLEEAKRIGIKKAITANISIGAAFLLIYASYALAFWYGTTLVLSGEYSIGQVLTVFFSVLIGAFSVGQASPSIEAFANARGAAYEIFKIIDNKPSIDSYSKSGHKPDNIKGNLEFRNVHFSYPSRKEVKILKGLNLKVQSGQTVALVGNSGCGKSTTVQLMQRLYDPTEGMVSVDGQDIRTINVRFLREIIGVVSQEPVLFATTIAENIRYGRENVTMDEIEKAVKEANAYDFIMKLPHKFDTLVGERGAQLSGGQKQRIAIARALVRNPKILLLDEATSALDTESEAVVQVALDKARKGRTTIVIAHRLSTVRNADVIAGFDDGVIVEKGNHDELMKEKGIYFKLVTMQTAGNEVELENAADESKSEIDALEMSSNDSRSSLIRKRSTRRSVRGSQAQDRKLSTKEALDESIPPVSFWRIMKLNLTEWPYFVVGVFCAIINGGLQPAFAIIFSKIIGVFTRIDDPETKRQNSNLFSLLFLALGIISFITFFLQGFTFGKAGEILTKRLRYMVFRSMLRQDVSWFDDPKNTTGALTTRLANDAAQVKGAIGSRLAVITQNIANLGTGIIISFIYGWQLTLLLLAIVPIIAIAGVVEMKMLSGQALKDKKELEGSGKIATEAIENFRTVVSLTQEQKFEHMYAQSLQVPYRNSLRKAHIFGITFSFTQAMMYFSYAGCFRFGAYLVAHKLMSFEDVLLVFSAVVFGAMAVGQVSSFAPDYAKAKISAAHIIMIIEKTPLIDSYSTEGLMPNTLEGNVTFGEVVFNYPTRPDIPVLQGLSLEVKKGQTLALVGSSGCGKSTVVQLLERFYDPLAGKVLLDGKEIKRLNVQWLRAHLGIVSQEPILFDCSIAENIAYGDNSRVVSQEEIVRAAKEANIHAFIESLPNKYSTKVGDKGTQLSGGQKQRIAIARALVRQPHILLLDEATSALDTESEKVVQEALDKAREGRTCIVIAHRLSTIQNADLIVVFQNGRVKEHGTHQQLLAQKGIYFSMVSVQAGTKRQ

In the case of `CN[C@@H](C)[C@@H](O)c1ccccc1`, the inhibition in [1] is 11.2%; in [10] it was 2.73% (inactive). For the same molecule, the score in test [2] is 1.57. For the same molecule, the rescue above control in test [3] was -0.65. Also, the cytochrome c release ratio in test [4] turned out to be 0.84. In test [5], this molecule showed an inhibition of aggregation of 80.3%. For the same molecule, the glutamate uptake change in [6] is -5.15%. In addition, the inclusion score in [7] turned out to be 2. Moreover, the aggregation suppression score in [8] was 1.15. Also, the parasite load remaining in test [9] is 106% (inactive) and 61.4% (inactive). Besides, the viability in test [9] is 73.1% and 87.5%. The red/green cell ratio (normalised) in [11] is 1.05 (inactive). The normalised cell number in [11] (setting [18]) was found to be 1.12; in test [11] (setting [19]) it was 1.18. In test [12], the activity remaining is 98.2% (inactive). The fold change was 0.905 (inactive) in test [13] (stronger effect = lower value) and 3.17 in test [13] (setting [20]). Besides, the figures for the cell count in [13] (setting [21]) and in [13] (setting [22]) were 11300 and 12500, respectively. For the same molecule, in test [14], the luciferase signal is 36 AU (inactive).
Take `ClC1C(Cl)C(Cl)C(Cl)C(Cl)C1Cl` (stereo unspecified): the results for the inhibition in test [1] and in [10] were 25.7% and 7.58% (inactive), respectively. In [2], this molecule returned a score of 0.3. Further, the rescue above control in test [3] was -3.21. The cytochrome c release ratio in test [4] was 1.15. Further, the inhibition of aggregation in test [5] was 69.4%. The glutamate uptake change in test [6] came out at 1.02%. This molecule also returned an aggregation suppression score in test [8] of -0.101. The parasite load remaining in test [9] is 60.1% (inactive). This molecule came in with a viability in [9] of 93.4%. Moreover, the red/green cell ratio (normalised) in test [11] was 1.19 (inactive). For the same molecule, the normalised cell number in [11] (setting [18]) turned out to be 1.23; in [11] (setting [19]), 1.47. The activity remaining in test [12] is 113% (inactive). Further, the fold change in [13] (stronger effect = lower value) was 0.871 (inactive); in test [13] (setting [20]), 1.71. Also, the cell count worked out at 10400 in test [13] (setting [21]) and 11900 in test [13] (setting [22]). The remaining NAD in test [15] was 10 nM (inactive). For the same molecule, the luciferase signal in test [14] is 192 AU (inactive).
As to `CN1CCc2cc3c(cc2C1O)OCO3` (stereo unspecified), in [16], the fluorescence slope change was 10.4% (inactive). Besides, the inhibition in [1] is -17.4%; in test [10] it was 0.261% (inactive). Besides, in test [2], the score stood at 1.48. This molecule showed a rescue above control in test [3] of 11.7. The cytochrome c release ratio in test [4] turned out to be 0.81. This molecule came in with an inhibition of aggregation in test [5] of 65.5%. Further, in test [6], the glutamate uptake change amounted to 6.97%. The molecule also came in with an inclusion score in [7] of 2. In test [8], this molecule came in with an aggregation suppression score of 1.11. Besides, the survival in test [17] is 16.8 (inactive). Moreover, the parasite load remaining in test [9] is 109% (inactive) and 58% (inactive). The viability in test [9] is 90% and 91.8%. Also, in test [11], the red/green cell ratio (normalised) is 1.09 (inactive). For the same molecule, the normalised cell number in test [11] (setting [18]) came out at 0.97; in test [11] (setting [19]), 1.06. In addition, the activity remaining in test [12] was 118% (inactive). Also, the fold change in [13] (stronger effect = lower value) is 0.923 (inactive); in [13] (setting [20]), 1.43. In addition, the cell count in test [13] (setting [21]) turned out to be 11700; in test [13] (setting [22]), 12700. Further, the remaining NAD in [15] is 10 nM (inactive). Moreover, the luciferase signal in test [14] was 52 AU (inactive).
Consider `CC(=O)Oc1c2c(c(CC=C(C)C)c3c1C(=O)C1=C[C@@H]4CC5C(C)(C)OC(C/C=C(\C)C(=O)O)(C4=O)[C@@]15O3)OC(C)(CCC=C(C)C)C=C2` (stereo partly specified), for which the inhibition in test [10] is 23.4% (active). For the same molecule, in [11] (counts scaled to control wells, 1 = unselective), the red/green cell ratio (normalised) was 0.83 (inactive). Further, the normalised cell number in test [11] (setting [18]) is 1.18; in [11] (setting [19]), 0.98. The activity remaining in test [12] was 120% (inactive). Besides, the luciferase signal in [14] was 140 AU (inactive).
For the molecule `COc1cc2c(cc1OC)[C@@H]1C(=O)c3ccc(OC)c(CC=C(C)C)c3O[C@@H]1CO2`, the inhibition in test [10] was 18.8% (inactive). Further, in test [11], the red/green cell ratio (normalised) was 0.91 (inactive). The normalised cell number in test [11] (setting [18]) is 0.87; in test [11] (setting [19]) it was 0.8. Further, the activity remaining in test [12] was 109% (inactive). The luciferase signal in test [14] was 68 AU (inactive).
Take `COC(=O)NC(=S)Nc1ccccc1NC(=S)NC(=O)OC`: the inhibition in [10] is -13.9% (inactive). The red/green cell ratio (normalised) in test [11] was 0.85 (inactive). Besides, the normalised cell number amounted to 1.16 in test [11] (setting [18]) and 0.98 in test [11] (setting [19]). In addition, the activity remaining in [12] is 110% (inactive). Further, the luciferase signal in [14] is 8 AU (inactive).

These data come from PubChem BioAssay.
